Positions count from the first letter of the chain named.
Assays:
Assay in all cases: PBM; 200 nM protein, PBS
Settings in all cases: dsDNA, one strand shown
SIX6 [1] = target: T1, SIX6 (Homo sapiens, UniProt O95475 114-200, L167I)
T1 sequence: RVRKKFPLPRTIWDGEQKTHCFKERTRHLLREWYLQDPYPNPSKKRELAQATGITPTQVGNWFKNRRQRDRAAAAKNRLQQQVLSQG

SIX6 [2] = target: T2, SIX6 (Homo sapiens, UniProt O95475 114-200, L143V)
T2 sequence: T1 sequence with L30V, I54L

SIX6 [3] = target: T3, SIX6 (Homo sapiens, UniProt O95475 114-200, H141N)
T3 sequence: T1 sequence with H28N, I54L

SIX6 [4] = target: T4, SIX6 (Homo sapiens, UniProt O95475 114-200, T165P)
T4 sequence: T1 sequence with T52P, I54L

SIX6 [5] = target: T5, SIX6 (Homo sapiens, UniProt O95475 114-200, L167M)
T5 sequence: T1 sequence with I54M

SIX6 [6] = target: T6, SIX6 (Homo sapiens, UniProt O95475 114-200, L143M)
T6 sequence: T1 sequence with L30M, I54L

SIX6 [7] = target: T7, SIX6 (Homo sapiens, UniProt O95475 114-200, L143I)
T7 sequence: T1 sequence with L30I, I54L

SIX6 [8] = target: T8, SIX6 (Homo sapiens, UniProt O95475 114-200, T165G)
T8 sequence: T1 sequence with T52G, I54L

SIX6 [9] = target: T9, SIX6 (Homo sapiens, UniProt O95475 114-200, T139Q)
T9 sequence: T1 sequence with T26Q, I54L

SIX6 [10] = target: T10, SIX6 (Homo sapiens, UniProt O95475 114-200, T165A)
T10 sequence: T1 sequence with T52A, I54L

SIX6 [11] = target: T11, SIX6 (Homo sapiens, UniProt O95475 114-200, L167V)
T11 sequence: T1 sequence with I54V

SIX6 [12] = target: T12, SIX6 (Homo sapiens, UniProt O95475 114-200)
T12 sequence: T1 sequence with I54L

SIX6 [13] = target: T13, SIX6 (Homo sapiens, UniProt O95475 114-200, T165I)
T13 sequence: T1 sequence with T52I, I54L

Row | Sequence | binding signal (SIX6 [1]) | binding signal (SIX6 [2]) | binding signal (SIX6 [3]) | binding signal (SIX6 [4]) | binding signal (SIX6 [5]) | binding signal (SIX6 [6]) | binding signal (SIX6 [7]) | binding signal (SIX6 [8]) | binding signal (SIX6 [9]) | binding signal (SIX6 [10]) | binding signal (SIX6 [11]) | binding signal (SIX6 [12]) | binding signal (SIX6 [13])
1 | GCCGCCCC | 9.02 upbm affinity estimate (log intensity, higher = more binding, comparable within an allelic series) | 9.06 upbm affinity estimate (log intensity, higher = more binding, comparable within an allelic series) | 8.99 upbm affinity estimate (log intensity, higher = more binding, comparable within an allelic series) | 9.17 upbm affinity estimate (log intensity, higher = more binding, comparable within an allelic series) | 9.05 upbm affinity estimate (log intensity, higher = more binding, comparable within an allelic series) | 9.03 upbm affinity estimate (log intensity, higher = more binding, comparable within an allelic series) | 8.92 upbm affinity estimate (log intensity, higher = more binding, comparable within an allelic series) | 9.03 upbm affinity estimate (log intensity, higher = more binding, comparable within an allelic series) | 8.98 upbm affinity estimate (log intensity, higher = more binding, comparable within an allelic series) | 9.08 upbm affinity estimate (log intensity, higher = more binding, comparable within an allelic series) | 8.99 upbm affinity estimate (log intensity, higher = more binding, comparable within an allelic series) | 8.93 upbm affinity estimate (log intensity, higher = more binding, comparable within an allelic series) | 9.05 upbm affinity estimate (log intensity, higher = more binding, comparable within an allelic series)
2 | ATCGATAC | 11.2 upbm affinity estimate (log intensity, higher = more binding, comparable within an allelic series) | 10.5 upbm affinity estimate (log intensity, higher = more binding, comparable within an allelic series) | 11.2 upbm affinity estimate (log intensity, higher = more binding, comparable within an allelic series) | 9.79 upbm affinity estimate (log intensity, higher = more binding, comparable within an allelic series) | 10.6 upbm affinity estimate (log intensity, higher = more binding, comparable within an allelic series) | 10.9 upbm affinity estimate (log intensity, higher = more binding, comparable within an allelic series) | 10.3 upbm affinity estimate (log intensity, higher = more binding, comparable within an allelic series) | 11.2 upbm affinity estimate (log intensity, higher = more binding, comparable within an allelic series) | 11.3 upbm affinity estimate (log intensity, higher = more binding, comparable within an allelic series) | 11.1 upbm affinity estimate (log intensity, higher = more binding, comparable within an allelic series) | 11 upbm affinity estimate (log intensity, higher = more binding, comparable within an allelic series) | 11 upbm affinity estimate (log intensity, higher = more binding, comparable within an allelic series) | 11 upbm affinity estimate (log intensity, higher = more binding, comparable within an allelic series)
3 | AGGATATC | 11.1 upbm affinity estimate (log intensity, higher = more binding, comparable within an allelic series) | 10.2 upbm affinity estimate (log intensity, higher = more binding, comparable within an allelic series) | 11.1 upbm affinity estimate (log intensity, higher = more binding, comparable within an allelic series) | 9.73 upbm affinity estimate (log intensity, higher = more binding, comparable within an allelic series) | 10.7 upbm affinity estimate (log intensity, higher = more binding, comparable within an allelic series) | 10.9 upbm affinity estimate (log intensity, higher = more binding, comparable within an allelic series) | 10.3 upbm affinity estimate (log intensity, higher = more binding, comparable within an allelic series) | 11.2 upbm affinity estimate (log intensity, higher = more binding, comparable within an allelic series) | 11.1 upbm affinity estimate (log intensity, higher = more binding, comparable within an allelic series) | 11.1 upbm affinity estimate (log intensity, higher = more binding, comparable within an allelic series) | 10.9 upbm affinity estimate (log intensity, higher = more binding, comparable within an allelic series) | 10.9 upbm affinity estimate (log intensity, higher = more binding, comparable within an allelic series) | 10.9 upbm affinity estimate (log intensity, higher = more binding, comparable within an allelic series)
